PubChem BioAssay AID602393 (Broad Institute, 2012)
About 7,000 (2%) of roughly 350,000 compounds were called active. The full list was thinned out, with actives kept by preference. Unmarked numbers belong to inactive results. Cut-off read from the data, not from the text of the source: active = activation above about 40%; inconclusive = no clear call, values can overlap the other calls; inactive = below that.

assay: raisers of Bmi1 knock-in reporter signal – mouse ES cells, Bmi1 luciferase knock-in, single point, esBAF inhibitor project, primary screen (AID 602393); details: 24 h, at 12.5 µM, hits give high values;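 note: 0% = median of the plate's neutral control wells and 100% = double that signal; a rise in the Bmi1 reporter signal indicates esBAF inhibition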

Row | SMILES | reporter increase
1 | S=C(NCCc1ccccc1)N1Cc2cc(N3CCOCC3)ccc2-n2nncc2C1 | 0.039%
2 | C[C@H](CO)N1C[C@H](C)[C@H](CN(C)C(=O)Oc2ccc3ccccc3c2)OCc2cnnn2CCCC1=O | 2.57%
3 | CN1CCN(C(=O)COc2ccc(C(C)(C)C)cc2Br)CC1 | 1.71%
4 | O=C(O)[C@H]1[C@H](CO)[C@H]2Cn3c(ccc(-c4ccccc4F)c3=O)[C@@H]1N2C(=O)c1cccnc1 | -1.7%
5 | COC(=O)[C@H]1[C@H](CO)[C@H]2Cn3c(cccc3=O)[C@H]2N1CC1CC1 | 0.469%
6 | CN(C)C(=O)Oc1ccc(NC(=O)N2CCOCC2)cc1 | -0.475%
7 | N#Cc1cccc(-c2ccc([C@H]3[C@@H](CO)N4CCCCN(C(=O)Cc5cccnc5)C[C@@H]34)cc2)c1 | 0.128%
8 | Cc1cc(C)c2c(c1)NP(=S)(c1ccccc1)N2 (stereo not given) | 7.37%
9 | CN(C)C(=O)Oc1ccc2c(c1)O/C(=C\c1ccccc1)C2=O | 46.6% (active)
10 | O=P(OC1=CCCCC1)(c1ccccc1)c1ccccc1 | -0.107%
11 | O=C(NC1CCCCC1)N1Cc2cc(N3CCCCC3)ccc2-n2nncc2C1 | 5.49%
12 | CC(C)(C)c1ccc(OC(=O)N2CCCCC2)cc1 | 91.1% (active)
13 | CSCCC(c1nnnn1C(C)(C)C)N1CCC(n2c(=O)[nH]c3ccccc32)CC1 (stereo not given) | -9.76%
14 | COc1ccc2c(c1)NP(=S)(c1ccccc1)N2 (stereo not given) | 43.7% (active)
15 | COC(=O)C1=C(c2ccc(OCc3ccccc3)cc2)C[C@@H]2CC[C@H]1N2C(=O)NCc1cccc(F)c1 | 3.43%
